PubChem BioAssay
For some assays here: Results with a measured potency or affinity are listed apart. Active and inactive are the calls of the source. Unless noted, the rule behind the calls is not given here.

Experiments:
[1] = antimalarial activity against Dd2 strain (AID 2302;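 active = growth inhibition above 50% at the single 2 µM test dose, taken to imply half-maximal potency below 2 µM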;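 note: 0% = DMSO untreated growth and 100% = chloroquine plus artemisinin killed control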); settings: P. falciparum Dd2 in RBCs, LDH growth readout, 72 h; at 2 µM; active compounds read high
[2] = HepG2 cytotoxicity, primary screen, cytotoxicity control for P. falciparum antimalarial project, cell-based, ATP luminescence (AID 2303;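 active = inhibition above 50%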;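 note: 0% = DMSO wells and 100% = digitonin-killed cells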); settings: HepG2 viability, 24-48 h, at 10 µM, active compounds read high
[3] = target: L-lactate dehydrogenase (Plasmodium falciparum (isolate CDC / Honduras)) (UniProt Q27743); experiment: PfLDH activity inhibition – cell lysate, 3D7 strain, counter-screen for P. falciparum growth inhibition project (AID 2304);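 note: 0% = vehicle and 100% = reference inhibitor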; settings: P. falciparum 3D7 crude extract, LDH APAD/NBT absorbance; at 2 µM; active compounds read high
[4] = inhibition of 3D7 malaria parasite growth – strain 3D7 (AID 2306);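 note: 0% = DMSO wells and 100% = chloroquine plus artemisinin control wells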; settings: P. falciparum 3D7 erythrocytic growth, LDH absorbance, 72 h; at 2 µM; active compounds read high
[5] = target: Calcium-dependent protein kinase 1 (Plasmodium falciparum (isolate 3D7)) (UniProt P62344); experiment: PfCDPK1 kinase inhibitors, biochemical, TCAMS library (AID 1159585; cut-off not given, nearly all actives have IC50 up to about 0.98 µM;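 note: inhibitors leave more ATP so luminescence rises with inhibition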); settings: recombinant PfCDPK1, Kinase-Glo ATP depletion luminescence
[6] = target: Plasmodium falciparum protein kinase 6 (PK6, PF3D7_1337100) (UniProt Q8IDW1); experiment: PfPK6 kinase inhibitors, biochemical, TCAMS library (AID 1159586); settings: recombinant PfPK6, Kinase-Glo ATP depletion luminescence
[7] = target: Protein kinase 7 (PK7), Plasmodium falciparum 3D7 (PF3D7_0213400) (UniProt Q7YTF7); experiment: inhibition of Plasmodium PK7 catalytic activity – biochemical, TCAMS antimalarial set, Kinase-Glo luminescence (AID 1159587); settings: recombinant PfPK7, Kinase-Glo ATP depletion luminescence
[8] = target: Calcium-dependent protein kinase 4 (Plasmodium falciparum (isolate 3D7)) (UniProt Q8IBS5); experiment: PfCDPK4 kinase inhibitors, biochemical, TCAMS library (AID 1159588; cut-off not given, nearly all actives have IC50 up to about 0.91 µM); settings: recombinant PfCDPK4, Kinase-Glo ATP depletion luminescence
Sequence of Calcium-dependent protein kinase 4 (Plasmodium falciparum (isolate 3D7)) (Q8IBS5 whole entry, looked up): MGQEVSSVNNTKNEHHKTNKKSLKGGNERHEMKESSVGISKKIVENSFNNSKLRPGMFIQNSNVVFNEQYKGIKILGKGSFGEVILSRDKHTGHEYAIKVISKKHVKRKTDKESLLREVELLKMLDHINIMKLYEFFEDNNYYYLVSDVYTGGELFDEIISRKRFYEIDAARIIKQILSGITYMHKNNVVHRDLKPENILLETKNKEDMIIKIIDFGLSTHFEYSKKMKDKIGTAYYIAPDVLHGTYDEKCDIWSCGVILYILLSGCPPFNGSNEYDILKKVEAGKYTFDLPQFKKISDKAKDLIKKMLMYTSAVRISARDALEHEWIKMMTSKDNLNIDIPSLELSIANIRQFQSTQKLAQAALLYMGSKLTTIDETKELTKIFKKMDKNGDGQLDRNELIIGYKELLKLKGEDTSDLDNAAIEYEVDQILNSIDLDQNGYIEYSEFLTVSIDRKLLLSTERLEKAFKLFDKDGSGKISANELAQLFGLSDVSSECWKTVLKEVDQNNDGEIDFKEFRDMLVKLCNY

Sequence of Protein kinase 7 (PK7), Plasmodium falciparum 3D7 (PF3D7_0213400) (Q7YTF7 1-343): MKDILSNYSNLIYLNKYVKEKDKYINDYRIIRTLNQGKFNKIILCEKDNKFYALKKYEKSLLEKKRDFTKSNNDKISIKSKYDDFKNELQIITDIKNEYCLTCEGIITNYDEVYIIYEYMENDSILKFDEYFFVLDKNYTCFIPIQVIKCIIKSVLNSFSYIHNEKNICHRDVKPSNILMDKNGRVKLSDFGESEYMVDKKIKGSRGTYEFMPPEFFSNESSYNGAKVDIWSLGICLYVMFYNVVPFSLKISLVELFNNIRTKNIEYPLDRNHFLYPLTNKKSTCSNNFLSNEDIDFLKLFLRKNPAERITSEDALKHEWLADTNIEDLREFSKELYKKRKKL
Sequence of L-lactate dehydrogenase (Plasmodium falciparum (isolate CDC / Honduras)) (Q27743 whole entry, looked up): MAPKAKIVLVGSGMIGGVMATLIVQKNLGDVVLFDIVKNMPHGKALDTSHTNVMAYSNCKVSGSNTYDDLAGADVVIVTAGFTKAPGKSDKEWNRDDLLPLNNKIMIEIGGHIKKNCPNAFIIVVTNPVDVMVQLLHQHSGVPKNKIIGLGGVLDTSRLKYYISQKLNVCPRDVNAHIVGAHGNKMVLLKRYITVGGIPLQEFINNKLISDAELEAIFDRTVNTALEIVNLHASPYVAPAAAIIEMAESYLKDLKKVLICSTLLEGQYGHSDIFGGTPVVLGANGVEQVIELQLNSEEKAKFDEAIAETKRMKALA
Sequence of Calcium-dependent protein kinase 1 (Plasmodium falciparum (isolate 3D7)) (P62344 whole entry, looked up): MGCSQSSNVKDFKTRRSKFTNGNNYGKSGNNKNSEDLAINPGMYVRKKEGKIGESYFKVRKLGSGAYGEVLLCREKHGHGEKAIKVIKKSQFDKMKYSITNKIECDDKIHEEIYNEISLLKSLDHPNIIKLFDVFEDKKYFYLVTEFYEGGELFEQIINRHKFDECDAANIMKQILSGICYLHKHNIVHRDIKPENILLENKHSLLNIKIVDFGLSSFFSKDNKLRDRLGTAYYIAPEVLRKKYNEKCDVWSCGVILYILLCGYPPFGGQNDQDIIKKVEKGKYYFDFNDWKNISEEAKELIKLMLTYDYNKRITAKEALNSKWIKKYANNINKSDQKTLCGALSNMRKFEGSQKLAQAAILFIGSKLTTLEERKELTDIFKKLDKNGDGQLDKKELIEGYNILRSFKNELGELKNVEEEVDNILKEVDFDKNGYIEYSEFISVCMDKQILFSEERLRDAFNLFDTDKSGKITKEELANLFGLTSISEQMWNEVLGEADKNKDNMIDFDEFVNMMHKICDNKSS
Sequence of Plasmodium falciparum protein kinase 6 (PK6, PF3D7_1337100) (Q8IDW1 1-305): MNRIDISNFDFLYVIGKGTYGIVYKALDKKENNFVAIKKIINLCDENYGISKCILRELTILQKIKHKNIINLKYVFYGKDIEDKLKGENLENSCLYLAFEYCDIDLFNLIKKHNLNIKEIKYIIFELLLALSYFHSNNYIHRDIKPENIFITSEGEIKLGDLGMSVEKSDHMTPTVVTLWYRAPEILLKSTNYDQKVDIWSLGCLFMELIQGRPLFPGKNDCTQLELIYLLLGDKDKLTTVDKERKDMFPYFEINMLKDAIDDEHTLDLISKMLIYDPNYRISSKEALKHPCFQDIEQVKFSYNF

Cc1cc(N2CCN(C)CC2)nc2ccc(NC(=O)Cc3cccc(C(F)(F)F)c3)cc12
inactive: inhibition [2] 26% | inhibition [3] 3% | outcome [5] | outcome [6] | outcome [7] | outcome [8]
active: growth inhibition [1] 51% | growth inhibition [4] 99%

Cc1cc(N[C@@H](Cc2ccccc2)C(=O)Nc2ccccc2)nc(NCCc2ccc(F)cc2)n1
active: growth inhibition [1] 81% | growth inhibition [4] 96%
inactive: inhibition [2] 26% | inhibition [3] 0% | outcome [5] | outcome [6] | outcome [7] | outcome [8]

COc1ccc(-c2cc(-c3ccc(S(C)(=O)=O)cc3)cnc2N)cn1
inactive: inhibition [2] 5% | inhibition [3] 0% | outcome [5] | outcome [6] | outcome [7] | outcome [8]
active: growth inhibition [1] 99% | growth inhibition [4] 94%

O=C(/C=C/c1ccc(Cl)cc1)NCCCCCN1CCN(C(=O)Nc2ccc(Cl)c(C(F)(F)F)c2)CC1
active: growth inhibition [4] 94%
inactive: growth inhibition [1] 5% | inhibition [2] 18% | inhibition [3] 8% | outcome [5] | outcome [6] | outcome [7] | outcome [8]

CN(C)Cc1c(O)ccc2[nH]c(-c3ccc(F)cc3F)nc12
inactive: growth inhibition [1] 17% | inhibition [2] 4% | inhibition [3] -2% | outcome [5] | outcome [6] | outcome [7] | outcome [8]
active: growth inhibition [4] 99%

FC(F)(F)COc1c(CNCCCCCCNCc2ccc3ccccc3c2OCC(F)(F)F)ccc2ccccc12
active: growth inhibition [1] 79% | inhibition [2] 100% | growth inhibition [4] 101%
inactive: inhibition [3] 6% | outcome [5] | outcome [6] | outcome [7] | outcome [8]

O=C(/C=C/c1ccc(Cl)cc1)NCCCCCN1CCCN(C(=O)Nc2ccc(F)c(Cl)c2)CC1
inactive: growth inhibition [1] 6% | inhibition [2] 29% | inhibition [3] 1% | outcome [5] | outcome [6] | outcome [7] | outcome [8]
active: growth inhibition [4] 94%

COc1ccc(NC(=O)Nc2ccc(-c3ccccc3)cc2Cl)cc1N1CCN(C)CC1
active: growth inhibition [4] 90%
inactive: growth inhibition [1] 30% | inhibition [2] 40% | inhibition [3] 0% | outcome [5] | outcome [6] | outcome [7] | outcome [8]

Cc1csc(-c2nc(NCc3cccnc3)ncc2-c2ccsc2)n1
inactive: inhibition [2] -5% | inhibition [3] -1% | outcome [5] | outcome [6] | outcome [7] | outcome [8]
active: growth inhibition [1] 74% | growth inhibition [4] 87%

CN(c1ncc(-c2cccc(CNCc3ccccc3O)c2)cn1)C1CCCCC1
inactive: inhibition [2] 12% | inhibition [3] 3% | outcome [5] | outcome [6] | outcome [7] | outcome [8]
active: growth inhibition [1] 71% | growth inhibition [4] 95%

OCCN1CCN(Cc2ccc(-c3ccc(-c4nc5ccccc5[nH]4)cc3)cc2)CC1
inactive: inhibition [2] 6% | inhibition [3] -1% | outcome [5] | outcome [6] | outcome [7] | outcome [8]
active: growth inhibition [1] 58% | growth inhibition [4] 100%

Cc1nc2ccc([N+](=O)[O-])cc2c(=O)n1OCc1ccccc1
inactive: growth inhibition [1] -1% | inhibition [2] 2% | inhibition [3] -2% | outcome [5] | outcome [6] | outcome [7] | outcome [8]
active: growth inhibition [4] 98%

CCN(CC)CCOc1c(Cl)cc(Cl)cc1CNCCCNc1cc(=O)c2ccccc2[nH]1
inactive: growth inhibition [1] 6% | inhibition [2] 11% | inhibition [3] -1% | outcome [5] | outcome [6] | outcome [7] | outcome [8]
active: growth inhibition [4] 97%

Oc1ccc(Cc2ccccc2)cc1CNC1CCCCC1
active: growth inhibition [1] 98% | growth inhibition [4] 96%
inactive: inhibition [2] 30% | inhibition [3] -1% | outcome [5] | outcome [6] | outcome [7] | outcome [8]

CCNc1cc(C)nc(Nc2ccc(NC(=O)c3ccccc3Br)cc2)n1
inactive: inhibition [2] 46% | inhibition [3] -3% | outcome [5] | outcome [6] | outcome [7] | outcome [8]
active: growth inhibition [1] 56% | growth inhibition [4] 100%

CCOc1ccc2nc(C)cc(NN=Cc3ccccc3F)c2c1
active: growth inhibition [1] 99% | growth inhibition [4] 101%
inactive: inhibition [2] 0% | inhibition [3] -3% | outcome [5] | outcome [6] | outcome [7] | outcome [8]

COc1ccc(-c2nc(NC(=O)CS(=O)(=O)c3ccc(F)cc3)sc2C)cc1
inactive: inhibition [2] 20% | inhibition [3] -3% | outcome [5] | outcome [6] | outcome [7] | outcome [8]
active: growth inhibition [1] 99% | growth inhibition [4] 100%

COc1ccc2nccc([C@@H](O)CN3CCC(NCc4nc5c(F)cccc5[nH]4)CC3)c2c1
active: growth inhibition [4] 103%
inactive: growth inhibition [1] 6% | inhibition [2] -6% | inhibition [3] -7% | outcome [5] | outcome [6] | outcome [7] | outcome [8]

CCc1ccc(CN2CCC(NC(=O)c3ccc(-c4ccccc4F)s3)CC2)cc1
inactive: growth inhibition [1] 12% | inhibition [2] 35% | inhibition [3] 2% | outcome [5] | outcome [6] | outcome [7] | outcome [8]
active: growth inhibition [4] 80%

CCc1cccc(OCC2CCCN(c3ccc(C(=O)NC4CC4)cn3)C2)c1 (stereo not given)
inactive: inhibition [2] -1% | inhibition [3] 5% | outcome [5] | outcome [6] | outcome [7] | outcome [8]
active: growth inhibition [1] 73% | growth inhibition [4] 94%

CCNc1cc(C(=O)N[C@@H](Cc2ccccc2)[C@H](O)CNC2(C(C)C)CCC2)cc(N2CCCCS2(=O)=O)c1
active: growth inhibition [1] 85% | growth inhibition [4] 99%
inactive: inhibition [2] -3% | inhibition [3] -2% | outcome [5] | outcome [6] | outcome [7] | outcome [8]

CN(C)CCOc1cc(NC(=O)Nc2ccc(-c3ccncc3)c3ccccc23)ccc1I
inactive: growth inhibition [1] 46% | inhibition [2] 35% | inhibition [3] -3% | outcome [5] | outcome [6] | outcome [7] | outcome [8]
active: growth inhibition [4] 97%

CCCN(CCC)c1nn2c(=O)c(C(=O)N3CCN(Cc4ccccc4)CC3)cnc2s1
inactive: inhibition [2] -22% | inhibition [3] -2% | outcome [5] | outcome [6] | outcome [7] | outcome [8]
active: growth inhibition [1] 89% | growth inhibition [4] 84%

CCNc1cc(C(=O)N[C@@H](Cc2ccccc2)[C@H](O)CNCc2cccc(-n3ccnc3)c2)cc(N2CCCC2=O)c1
inactive: inhibition [2] 1% | inhibition [3] 1% | outcome [5] | outcome [6] | outcome [7] | outcome [8]
active: growth inhibition [1] 96% | growth inhibition [4] 99%

CCN1CCCC1CNC(=O)c1cc2c(-c3ccc(Cl)cc3)nn(C)c2s1 (stereo not given)
active: growth inhibition [4] 96%
inactive: growth inhibition [1] 20% | inhibition [2] 27% | inhibition [3] -9% | outcome [5] | outcome [6] | outcome [7] | outcome [8]

CCCCCn1c(Sc2ccc(C#N)c([N+](=O)[O-])c2)nnc1-c1ccc(Cl)cc1
inactive: growth inhibition [1] 29% | inhibition [2] 18% | inhibition [3] 3% | outcome [5] | outcome [6] | outcome [7] | outcome [8]
active: growth inhibition [4] 88%

COCCn1c(C)cc(C(=O)CN2C(=O)NC(C)(c3ccc(C(C)(C)C)cc3)C2=O)c1C (stereo not given)
active: growth inhibition [1] 96% | growth inhibition [4] 97%
inactive: inhibition [2] 7% | inhibition [3] 1% | outcome [5] | outcome [6] | outcome [7] | outcome [8]

O=S(=O)(NCCN1CCCC1)c1ccc(-c2cccc(CNC3Cc4ccccc4C3)c2)s1
active: growth inhibition [1] 69% | inhibition [2] 57% | growth inhibition [4] 98%
inactive: inhibition [3] 2% | outcome [5] | outcome [6] | outcome [7] | outcome [8]

Cc1ccccc1C1CCN(C2CCC(NC(=O)/C=C/c3cccc(Cl)c3Cl)CC2)CC1 (stereo not given)
active: inhibition [2] 74% | growth inhibition [4] 94%
inactive: growth inhibition [1] 23% | inhibition [3] 2% | outcome [5] | outcome [6] | outcome [7] | outcome [8]

Cc1ccc(NC(=O)c2ccc(-c3cc4cc(Cl)c(Cl)cc4[nH]3)cc2)cc1OCCN1CCCC1
active: growth inhibition [1] 90% | growth inhibition [4] 101%
inactive: inhibition [2] 7% | inhibition [3] -6% | outcome [5] | outcome [6] | outcome [7] | outcome [8]

CCOC(=O)NCC(=O)Nc1cccc(-c2cccc(-c3nc4c(C)cccc4[nH]3)c2)c1
inactive: growth inhibition [1] 35% | inhibition [2] 14% | inhibition [3] 1% | outcome [5] | outcome [6] | outcome [7] | outcome [8]
active: growth inhibition [4] 88%

CC(=O)c1cc(N2CCOCC2)ccc1N
inactive: growth inhibition [1] 43% | inhibition [2] 7% | inhibition [3] 3% | outcome [5] | outcome [6] | outcome [7] | outcome [8]
active: growth inhibition [4] 91%

CC(=O)N1CCN(c2ccc(NC(=O)c3oc(-c4ccccc4)nc3C(F)(F)F)cn2)CC1
inactive: inhibition [2] -6% | inhibition [3] -2% | outcome [5] | outcome [6] | outcome [7] | outcome [8]
active: growth inhibition [1] 93% | growth inhibition [4] 92%

Cc1nc(N)nc(N)c1OCc1cccc2ccccc12
inactive: growth inhibition [1] 11% | inhibition [3] -1% | outcome [5] | outcome [6] | outcome [7] | outcome [8]
active: inhibition [2] 63% | growth inhibition [4] 96%

Cc1cccc2[nH]c(-c3cccc(-c4cccc(NC(=O)CC5NC(=O)c6ccccc65)c4)c3)nc12 (stereo not given)
active: growth inhibition [4] 92%
inactive: growth inhibition [1] 49% | inhibition [2] 8% | inhibition [3] -1% | outcome [5] | outcome [6] | outcome [7] | outcome [8]

NC(=O)c1cccc(CNC(=O)NC[C@H]2CN(Cc3ccc(Cl)c(Cl)c3)CCO2)c1
inactive: inhibition [2] -3% | inhibition [3] 1% | outcome [5] | outcome [6] | outcome [7] | outcome [8]
active: growth inhibition [1] 65% | growth inhibition [4] 98%

NC1CCN(Cc2cccc(-c3ccc(-c4nc5ccccc5[nH]4)s3)c2)C1 (stereo not given)
inactive: inhibition [2] 36% | inhibition [3] -1% | outcome [5] | outcome [6] | outcome [7] | outcome [8]
active: growth inhibition [1] 62% | growth inhibition [4] 100%

CCOc1cccc(C(=O)Nc2cccc(CN3CCCN(Cc4cccc(O)c4)CC3)c2)c1
inactive: growth inhibition [1] 18% | inhibition [2] 17% | inhibition [3] -3% | outcome [5] | outcome [6] | outcome [7] | outcome [8]
active: growth inhibition [4] 85%

CCOC(=O)C(C(C)=O)C(c1ccccc1)C(C(C)=O)C(=O)OCC (stereo not given)
inactive: growth inhibition [1] 14% | inhibition [2] 6% | inhibition [3] 2% | outcome [5] | outcome [6] | outcome [7] | outcome [8]
active: growth inhibition [4] 95%

CSc1cccc(Nc2nc3ccc(S(=O)(=O)NC(C)C(C)C)cc3n2[C@H](C)C(C)(C)C)c1 (stereo not given in full)
active: growth inhibition [1] 98% | growth inhibition [4] 97%
inactive: inhibition [2] -10% | inhibition [3] 0% | outcome [5] | outcome [6] | outcome [7] | outcome [8]
